This note sets out measurements from PubChem BioAssay (Tox21).

Assay [1] is described as follows: A CellTox Green Cytotoxicity Assay to monitor cytotoxicity in HEK293 cells - 32 hour (AID 1224881). Further: nearly all actives have a fitted effect of over 40% in size. The method in brief: (§1)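 Each value comes from one timepoint of a single continuous run in which HEK293 cells with CellTox Green were exposed to compound for up to 40 h at 37 C, dye fluorescence rising with cell death.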
A short description of assay [2]: A CellTox Green Cytotoxicity Assay to monitor cytotoxicity in HepG2 cells - 0 hour (AID 1224882). Further: nearly all actives have a fitted effect of over 35% in size. In outline: (§2)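 Continuous culture of HepG2 cells with a membrane-impermeant DNA dye; rising fluorescence marks dead cells. Compound exposure lasted up to 40 h at 37 C, with reads every 8 h from 0 h.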
Assay [3] can be described thus: qHTS RealTime-Glo MT Cell Viability Assay in HepG2 cells - 16 hour (AID 1224885). Further: nearly all actives have a fitted effect of over 50% in size. Further: potency means the concentration at half of the fitted maximal effect. The method in brief:
(§3)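 Compound treatment began 5 h after plating HepG2 cells (600/well) with NanoLuc luciferase and prosubstrate. Plates stayed at 37 C for 40 h; luminescence was captured at six time points, 0 h through 40 h.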

Assay [4] in a line: qHTS RealTime-Glo MT Cell Viability Assay in HEK293 cells - 8 hour (AID 1224887). Further: nearly all actives have a fitted effect of over 50% in size. Further: potency means the concentration at half of the fitted maximal effect. In outline:
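qHTS format; HEK293 cells with NanoLuc/prosubstrate reagent, 37 C/5% CO2 for 5 h pre-dosing; compounds 23 nL in DMSO; luminescence at each time point reflects viable cells.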
For orientation: Quantitative high-throughput screening tests each substance at several concentrations.

The nature of assay [5]: qHTS RealTime-Glo MT Cell Viability Assay in HepG2 cells - 0 hour (AID 1224889). Further: nearly all actives have a fitted effect of over 50% in size. In outline:
as §3

Assay [6] addresses Estrogen receptor (Homo sapiens) (UniProt P03372). The assay can be described thus: qHTS assay to identify small molecule antagonists of the estrogen receptor alpha (ER-alpha) signaling pathway using the BG1 cell line in the presence of 0.1 nM 17-beta-estradiol (AID 1259244). Further: nearly all actives have a fitted effect of over 50% in size. The method in brief: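 Quantitative high-throughput screen in VM7Luc4E2 cells: compound plus 0.1 nM E2 (final), 22 h, 37C, 5% CO2; ONE-Glo added, 30 min room temperature, luminescence measured.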

Assay [7] in a line: qHTS assay to identify small molecule HDAC inhibitors (AID 1259364). Further: nearly all actives have a fitted effect of over 45% in size. Further: potency means the concentration at half of the fitted maximal effect. In outline:
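Endogenous HDAC class I/II activity was measured in wild-type HCT-116 cells by HDAC-Glo luminescence after 2 h compound treatment.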

Assay [8] in a line: qHTS assay to identify small molecule HDAC inhibitors - cell viability counter screen (AID 1259365). In outline: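 Wild-type HCT-116 cells were seeded at 1,500 per well, incubated overnight at 37 C, then exposed to compounds in DMSO for 2hr. Viability was read by CellTiter-Glo luminescence after 30min at room temperature.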
The nature of assay [9]: qHTS assay to identify small molecule agonists of the sonic hedgehog signaling (Shh) pathway - cell viability counter screen (AID 1259366). Further: nearly all actives have a fitted effect of over 50% in size. Further: potency means the concentration at half of the fitted maximal effect. In outline: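 NIH/3T3-derived 3T3 Gli1-Luc cells (stable Gli1-responsive firefly luciferase reporter) were seeded, rested 4 hr at 37 C/5% CO2, then exposed to compounds in DMSO for 24 hr; viability was read by CellTiter-Fluor fluorescence in the same wells.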

Assay [10] can be described thus: qHTS assay to identify small molecule antagonists of the sonic hedgehog signaling (Shh) pathway - cell viability counter screen (AID 1259367). Further: nearly all actives have a fitted effect of over 55% in size. Further: potency means the concentration at half of the fitted maximal effect. The method in brief:
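Seed 3T3 Gli1-Luc cells at 2,000 per well; incubate 4 hr; add compound in DMSO, then conditioned medium; incubate at 37C with 5% CO2; add CellTiter-Fluor after 23 hr; read fluorescence 1 hr later.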

A short description of assay [11]: qHTS assay to identify small molecule agonists of the sonic hedgehog signaling (Shh) pathway (AID 1259368; calls by dose curve; further: series mostly up to about 92 µM; nearly all actives have a fitted effect of over 15% in size). In outline:
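Luminescent signal was taken as a measure of Gli1-controlled luciferase expression in stably transfected NIH/3T3-derived cells that had been treated for 24 hr with compounds delivered in DMSO.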

A short description of assay [12]: A CellTox Green Cytotoxicity Assay to monitor cytotoxicity in HEK293 cells - 16 hour (AID 1224888). Further: nearly all actives have a fitted effect of over 35% in size. The method in brief: as §1
A short description of assay [13]: A CellTox Green Cytotoxicity Assay to monitor cytotoxicity in HepG2 cells - 8 hour (AID 1224890). Further: nearly all actives have a fitted effect of over 45% in size. Further: potency means the concentration at half of the fitted maximal effect. The method in brief: as §2
A short description of assay [14]: qHTS assay to identify small molecule antagonists of the estrogen receptor alpha (ER-alpha) signaling pathway using the BG1 cell line in the presence of 0.1 nM 17-beta-estradiol - cell viability counter screen (AID 1259241). Further: nearly all actives have a fitted effect of over 40% in size. Further: potency means the concentration at half of the fitted maximal effect. In outline:
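VM7Luc4E2 cells (endogenous ER-alpha, 4×ERE-luciferase), hormone-starved 5 days in charcoal-stripped FBS, were treated with compounds plus 0.1 nM 17beta-estradiol for 22 hr at 37C; viability read in same wells as CellTiter-Fluor live-cell protease fluorescence.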

The nature of assay [15]: qHTS assay to identify small molecule phospholipidosis (PLD) inducers (AID 1259344; active means well fitted curve in the direction sought with a large enough effect; an effect the other way counts as inactive or inconclusive). The method in brief: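 Quantitative HTS in HepG2: compound plus LipidTOX Red dye for 24 h, paraformaldehyde fixation with Hoechst 33342, widefield high-content imaging; amiodarone as positive and DMSO as negative control.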
Assay [16] is described as follows: A CellTox Green Cytotoxicity Assay to monitor cytotoxicity in HepG2 cells - 32 hour (AID 1224883). Further: nearly all actives have a fitted effect of over 50% in size. Further: potency means the concentration at half of the fitted maximal effect. In outline: as §2
Assay [17] is described as follows: qHTS assay to identify small molecule antagonists of the androgen receptor (AR) signaling pathway using the MDA cell line in the presence of 0.5 nM R1881 - cell viability counter screen (AID 1259242). Further: nearly all actives have a fitted effect of over 45% in size. In outline: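 Fluorescence from CellTiter-Fluor, which reports protease activity of live cells, was read 30 min after reagent addition to MDA-kb2 cells that had been incubated 16 hr with compound and 0.5 nM R1881.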

A short description of assay [18]: qHTS RealTime-Glo MT Cell Viability Assay in HEK293 cells - 24 hour (AID 1224886). The method in brief: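 Quantitative high-throughput screen of the Tox21 10K library in HEK293: cells and RealTime-Glo reagents plated together, compound added at 5 h, luminescence monitored through 40 h at 37 C.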
Assay [19] in a line: A CellTox Green Cytotoxicity Assay to monitor cytotoxicity in HEK293 cells - 8 hour (AID 1224884). Further: nearly all actives have a fitted effect of over 35% in size. In outline:
as §1

Assay [20] addresses Androgen receptor (Homo sapiens) (UniProt P10275). The assay can be described thus: qHTS assay to identify small molecule antagonists of the androgen receptor (AR) signaling pathway using the MDA cell line in the presence of 0.5 nM R1881 (AID 1259243). Further: nearly all actives have a fitted effect of over 50% in size. Further: potency means the concentration at half of the fitted maximal effect. In outline:
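Inhibition of R1881 (0.5 nM final) induced reporter signal was measured in human MDA-kb2 cells; note the MMTV promoter also responds to GR. Exposure lasted 16 hr at 37C.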

Each structure is given as a SMILES string. Values without a mark were called inactive. Results filed as inconclusive are left out. Active and inactive are the calls of the source. Unless noted, the call rests on the fitted dose curve; in most records, active means well fitted curve in the direction sought with a large enough effect in the repeat runs; inconclusive means weak or mixed curves; inactive means no such curve, though single readings can be large; an effect the other way counts as inactive or inconclusive.

Estrogen receptor (Homo sapiens), sequence (P03372 whole entry, looked up): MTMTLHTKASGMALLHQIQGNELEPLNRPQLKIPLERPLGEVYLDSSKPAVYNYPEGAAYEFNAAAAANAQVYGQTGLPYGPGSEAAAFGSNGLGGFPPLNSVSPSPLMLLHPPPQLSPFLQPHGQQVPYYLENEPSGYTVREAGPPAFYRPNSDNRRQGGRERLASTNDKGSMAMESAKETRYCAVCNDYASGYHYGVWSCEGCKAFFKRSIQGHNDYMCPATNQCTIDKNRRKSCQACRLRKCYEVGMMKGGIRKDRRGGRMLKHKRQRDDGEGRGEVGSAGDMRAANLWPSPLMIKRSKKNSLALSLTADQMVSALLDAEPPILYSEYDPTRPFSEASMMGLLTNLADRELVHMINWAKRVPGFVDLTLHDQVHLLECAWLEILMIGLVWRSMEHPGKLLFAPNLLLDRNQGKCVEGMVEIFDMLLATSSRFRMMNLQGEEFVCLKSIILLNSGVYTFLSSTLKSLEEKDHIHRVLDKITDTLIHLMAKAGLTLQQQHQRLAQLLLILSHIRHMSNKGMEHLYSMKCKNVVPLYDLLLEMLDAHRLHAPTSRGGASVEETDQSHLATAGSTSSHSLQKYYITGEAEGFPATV
Androgen receptor (Homo sapiens), sequence (P10275 whole entry, looked up): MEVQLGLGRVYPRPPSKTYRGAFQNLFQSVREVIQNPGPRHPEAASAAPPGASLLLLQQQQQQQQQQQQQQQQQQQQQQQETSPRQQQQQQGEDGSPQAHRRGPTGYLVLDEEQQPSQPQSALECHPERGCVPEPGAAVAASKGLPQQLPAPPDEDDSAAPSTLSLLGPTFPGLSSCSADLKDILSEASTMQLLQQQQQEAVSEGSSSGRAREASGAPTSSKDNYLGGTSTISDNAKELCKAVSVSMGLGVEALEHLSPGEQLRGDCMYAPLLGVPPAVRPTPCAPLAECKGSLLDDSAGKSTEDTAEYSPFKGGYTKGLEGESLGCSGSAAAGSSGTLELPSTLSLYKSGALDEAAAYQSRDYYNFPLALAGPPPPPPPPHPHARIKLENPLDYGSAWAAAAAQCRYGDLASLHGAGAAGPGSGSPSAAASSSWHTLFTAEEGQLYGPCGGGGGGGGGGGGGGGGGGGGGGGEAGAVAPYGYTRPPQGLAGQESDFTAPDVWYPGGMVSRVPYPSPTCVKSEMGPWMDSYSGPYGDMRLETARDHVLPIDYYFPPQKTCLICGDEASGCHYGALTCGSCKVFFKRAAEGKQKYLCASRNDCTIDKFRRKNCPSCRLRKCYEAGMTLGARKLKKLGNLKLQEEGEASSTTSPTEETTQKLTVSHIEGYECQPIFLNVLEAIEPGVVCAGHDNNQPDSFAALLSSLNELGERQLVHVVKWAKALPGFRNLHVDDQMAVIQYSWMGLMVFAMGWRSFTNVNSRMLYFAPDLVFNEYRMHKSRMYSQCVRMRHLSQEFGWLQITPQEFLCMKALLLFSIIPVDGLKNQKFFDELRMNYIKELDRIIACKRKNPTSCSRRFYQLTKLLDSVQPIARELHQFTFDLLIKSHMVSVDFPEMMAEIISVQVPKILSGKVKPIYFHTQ

On to `O=C1c2ccccc2C(=O)C1c1nc2ccccc2c(Br)c1O`, for which the Potency result in assay [1], in [2], in assay [3], in assay [4], in [5] and in assay [6] was “inactive” in each case. The Potency entry in [8], in assay [9], in assay [10] and in [11] was “inactive” in each case. The Potency in [7] is 27.3 µM (active).
Regarding `CC1(C)S[C@@H]2[C@H](NC(=O)C(c3ccccc3)S(=O)(=O)O)C(=O)N2[C@H]1C(=O)O` (stereo partly specified), the Potency result in assay [1], in assay [2], in assay [3], in assay [4], in assay [12] and in assay [5] was “inactive” throughout. Also, the Potency entry in [13], in [14], in assay [6], in assay [15], in assay [7] and in assay [8] was “inactive” throughout. The Potency entry in [9], in assay [10] and in assay [11] was “inactive” in each case.
Turning to `CCCCC(CC)COP(=O)(O)O` (stereo unspecified), the Potency result in [2], in assay [16], in assay [3], in [4], in assay [5] and in assay [14] was “inactive” throughout. The Potency result in assay [17], in assay [6], in assay [7], in assay [8], in assay [9] and in assay [10] was “inactive” each time. In addition, the Potency result in assay [11] was “inactive”.
In the case of `Oc1cc2c(cc1O)[C@H]1c3ccc(O)c(O)c3OC[C@@]1(O)C2`, the Potency entry in assay [2], in [18], in [5], in assay [13], in assay [8] and in [11] was “inactive” in each case. The Potency in assay [3] was 44.2 µM (active); in [4], 22.2 µM (active); in assay [14], 27.6 µM (active); in assay [7], 55.1 µM (active); in assay [9], 27.6 µM (active); in assay [10], 27.6 µM (active).
As for `C(=C\c1ccccc1)/c1ccccc1`, the Potency entry in assay [2], in assay [16], in [3], in assay [18], in [4] and in [5] was “inactive” in each case. Also, the Potency entry in assay [13], in assay [14], in [6], in [8], in [9] and in assay [10] was “inactive” throughout. Besides, the Potency result in assay [11] was “inactive”. In addition, the Potency in assay [7] was 19.2 µM (active).
With `CCCCCCCCN`, the Potency entry in [2], in assay [16], in assay [19], in assay [3], in assay [4] and in [12] was “inactive” throughout. The Potency result in [5], in assay [13], in [14], in assay [17], in [7] and in [8] was “inactive” throughout. Moreover, the Potency result in assay [9], in [10] and in assay [11] was “inactive” each time.
For `C[C@@H](O[C@H]1OCCN(Cc2n[nH]c(=O)[nH]2)[C@H]1c1ccc(F)cc1)c1cc(C(F)(F)F)cc(C(F)(F)F)c1`, the Potency entry in assay [2], in assay [12], in assay [5], in assay [14], in [17] and in assay [7] was “inactive” in each case. The Potency result in [8] and in [11] was “inactive” throughout. Also, the Potency is 16.9 µM (active) in assay [16], 19 µM (active) in assay [3], 16.9 µM (active) in [13] and 29.8 µM (active) in assay [20].
As to `CC(CN(C)C)C(C)(O)Cc1ccc(Cl)cc1` (stereo unspecified), the Potency entry in assay [1], in assay [16], in [3], in assay [4], in assay [12] and in [5] was “inactive” throughout. In addition, the Potency entry in [14], in assay [17], in assay [20], in assay [6], in assay [15] and in assay [7] was “inactive” in each case. Besides, the Potency entry in assay [8], in assay [9], in assay [10] and in assay [11] was “inactive” each time.
In the case of `CC(C)(O)c1ccc(CNC(=O)c2cccnc2Oc2ccc3nonc3c2)cc1`, the Potency entry in [1], in assay [2], in assay [3], in assay [4], in assay [12] and in assay [5] was “inactive” in each case. The Potency entry in [13], in assay [14], in assay [17], in assay [7], in [8] and in assay [10] was “inactive” throughout. For the same compound, in assay [11], the Potency result was “inactive”.
